Compound activity (PubChem BioAssay)
Methyltransferases – Primary Screen for Target Class Profiling of Small Molecule Inhibitors of Methyltransferases; AID 1745853, 2022; purified enzyme, MTase-Glo SAH luminescence; hits give low values; hit rate 3.9% among 25,000; calls only at 40 µM; call rule not given here
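Each enzyme was assayed with SAM and its substrate. SAH formation detected by MTase-Glo luminescence; single-point 40 uM screen[…].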
Calls only; ! = repeats disagree. The entries come from a sample that favours hits as a whole.

Screening CC(=O)Nc1ccc(-c2nnc3n(Cc4ccc(F)cc4)c(=O)c4ccccc4n23)cc1 returned Methyltransferases inactive.
Screening CCN(Cc1nccn1C)C(=O)c1ccc(N2CCC(COC)C2)nc1 (configuration not stated) returned Methyltransferases inactive.
For CCCN1C(=O)c2c(C(=O)NCc3ccccn3)ncn2CC1(C)C(=O)NCc1ccc(C)cc1 (configuration not stated) the results were Methyltransferases inactive.
Screening CCOC(=O)c1cccc(CNc2ccc(N(C)C(=O)Nc3ccccc3)cc2)c1 returned Methyltransferases inactive.
`C[C@H](Nc1ncnc2nc[nH]c12)c1cc2ccc(F)cc2nc1-c1ccccn1` gave Methyltransferases inactive.
Screening CC(C)CCNC(=O)C1(C)Cn2nc(C(=O)NCc3ccccn3)cc2C(=O)N1C (configuration not stated) returned Methyltransferases inactive.
Screening CCCn1c(=O)c2ccc(C(=O)NCC(C)C)cc2n2c(SCC(=O)Nc3ccc(CC)cc3)nnc12 returned Methyltransferases inactive.
COc1ccc(O[C@@H]2O[C@H](CO)[C@@H](O)[C@H](O)[C@H]2O)cc1OC was read as Methyltransferases inactive.
For CNC(=O)c1c(F)cccc1Nc1nc(Nc2cc3c(cc2OC)CCN3C(=O)CN(C)C)nc2[nH]ccc12 the results were Methyltransferases inactive.
For COc1ccccc1CNC(=O)C1c2c(n(C)c3ccccc23)SCC(=O)N1CCc1ccc(Cl)cc1 (configuration not stated) the results were Methyltransferases inactive.
For Cc1cc(C)c(NC(=O)N(Cc2ccc3c(c2)Cc2ccccc2-3)C2CCCCCC2)c(C)c1 the results were Methyltransferases active.
Screening CCn1cc(CN2CCN(C(=O)CCc3ccccc3)CC2)ccc1=O returned Methyltransferases inactive.
`C[C@](N)(Cc1ccc(O)c(O)c1)C(=O)O` gave Methyltransferases active.
Screening CN1C(=O)N(c2cc(Cl)cc(Cl)c2)C(=O)[C@@]1(C)Cc1ccc(Br)cc1 returned Methyltransferases inactive.
`Cc1ccc(C)c(S(=O)(=O)c2nnn3c2nc(N2CCCC2)c2ccccc23)c1` gave Methyltransferases inactive.
CN1CCOC[C@H]2CCN(C(=O)c3cccc4[nH]ccc34)C[C@H]21 was read as Methyltransferases inactive.
For N=C(N)SCCN the results were Methyltransferases active.
Screening O=C1CCCCC(CNC(=O)c2ccc3ccccc3n2)N1 (configuration not stated) returned Methyltransferases inactive.
Screening CCC1CCCCN1CCCN1C(=O)c2cc3occc3n2CC1(C)C(=O)NC1CCCCCCC1 (configuration not stated) returned Methyltransferases inactive.
For CC(C)Cn1c(=O)c2ccc(C(=O)NC3CCCC3)cc2n2c(=O)n(CC(=O)NC3CCCC3)nc12 the results were Methyltransferases inactive.
Cc1ccc(C)c(Cn2nc3n(CCC(C)C)c(=O)c4ccccc4n3c2=O)c1 was read as Methyltransferases inactive.
`CC(C)Cn1c(=O)c2ccc(C(=O)NC(C)C)cc2n2c(=O)n(CC(=O)Nc3cc(F)ccc3F)nc12` gave Methyltransferases inactive.
CC1=CC2=C(C)C(=O)[C@](C)(O)[C@H](O)C2=CO1 was read as Methyltransferases inactive.
CCc1ccc(C2c3cccn3-c3sc4c(c3CN2C(=O)Nc2ccc(OC)c(OC)c2)CCCC4)cc1 (configuration not stated) was read as Methyltransferases inactive.
CCCN1C(=O)c2c(C(=O)Nc3c(C)cccc3C)ncn2CC1(C)C(=O)NCc1ccc(C)cc1 (configuration not stated) was read as Methyltransferases inactive.
Screening Cc1cc2ncc(C(=O)NC(C)CCc3ccccc3)cn2n1 (configuration not stated) returned Methyltransferases inactive.
Cc1ccc(CCNC(=O)CN(C)S(=O)(=O)c2ccc3[nH]c4c(c3c2)CCCC4)cc1 was read as Methyltransferases inactive.
For COc1ccc(CN2C(=O)c3cc4ccccc4n3CC2(C)C(=O)NCc2ccccc2)cc1OC (configuration not stated) the results were Methyltransferases active.
CCc1ccc(N2C(=O)c3c(C(=O)OC)ncn3CC2(C)C(=O)NC2CCCC2)cc1 (configuration not stated) was read as Methyltransferases inactive.
`COc1ccc2cc3n(c2c1)CC(C)(C(=O)NC1CCCCC1)N(Cc1ccccc1C)C3=O` (configuration not stated) gave Methyltransferases inactive.
Screening CCOc1cc2c(cn1)NCCN(Cc1ccncc1Cl)C2 returned Methyltransferases inactive.
CCc1c(C)nn(CC(=O)N2CC(C)(C)[C@@](C)(O)C2)c1C was read as Methyltransferases inactive.
For CCC(C)NC(=O)c1ccc2c(=O)n(CC(C)C)c3nn(Cc4ccc(F)cc4)c(=O)n3c2c1 (configuration not stated) the results were Methyltransferases inactive.
CC(C)N(C[C@H]1O[C@@H](n2cnc3c(N)ncnc32)[C@H](O)[C@@H]1O)C1CC(CCc2nc3ccc(C(C)(C)C)cc3[nH]2)C1 (some centres not stated) was read as Methyltransferases active.
`C[C@H]1CC(=O)C2=C(C1)C(O)C(O)[C@@]1(O)[C@H]2C(=O)c2cccc(O)c2[C@@H]1O` (some centres not stated) gave Methyltransferases inactive.
Screening CC(C)Oc1ccc(CN2C(=O)c3nc4ccccc4n3CC2(C)C(=O)NC2CCCCC2)cc1 (configuration not stated) returned Methyltransferases inactive.
For CC(=O)c1c(C)cccc1O[C@@H]1O[C@H](CO)[C@@H](O)[C@H](O)[C@H]1O the results were Methyltransferases active.
`CCC(C)C(=O)O[C@H]1[C@@H](O[C@H]2O[C@H](CO)[C@@H](O)[C@H](O)[C@H]2O)O[C@H](CO)[C@@H](O)[C@@H]1O` (some centres not stated) gave Methyltransferases inactive.
Screening O=C(Nc1ccc(OC(F)(F)F)cc1)c1sccc1NCc1ccnc2ccccc12 returned Methyltransferases inactive.
For COc1cc2nc(N3CCCCC3)nc(NC3CCN(Cc4ccccc4)CC3)c2cc1OC the results were Methyltransferases active!.
`c1cn2cc(-c3ccc4cn[nH]c4c3)nc(Nc3ccc(N4CCOCC4)cc3)c2n1` gave Methyltransferases active.
`CC(C)C(NC(=O)c1ccc2ccccc2n1)C(=O)NC(CC(=O)O)C(=O)COc1c(F)cccc1F` (configuration not stated) gave Methyltransferases inactive.
CCCN1C(=O)c2c(C(=O)NCc3ccccc3F)ncn2CC1(C)C(=O)NCc1ccc(C)cc1 (configuration not stated) was read as Methyltransferases inactive.
For C[C@@H]1O[C@@H](OC[C@H]2O[C@@H](OCCc3ccccc3)[C@H](O)[C@@H](O)[C@@H]2O)[C@H](O)[C@H](O)[C@H]1O the results were Methyltransferases inactive.
For Cc1ccc(CNC(=O)C2(C)Cn3nc(C(=O)NCCC(C)C)cc3C(=O)N2C)cc1 (configuration not stated) the results were Methyltransferases inactive.
